In PubChem BioAssay (NCATS) one finds Potency, caspase-3 activation and outcome data, which are given here for twelve compounds.

A number with no mark means an inactive call. Results filed as inconclusive are left out. The source made the active and inactive calls. Unless noted, calls come from the whole dose curve; as a rule, active = well fitted curve in the direction sought with a large enough effect; inconclusive = small, poorly fitted or top-dose-only effect, or another doubt; inactive = no such curve, though single readings can be large; an effect the other way counts as inactive or inconclusive.

Assay [1] can be described thus: Cellular Toxicity (caspase-3) SHSY5Y (AID 657). The procedure, abridged: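 Luminescent caspase-3/7 readout (aminoluciferin release) in SH-SY5Y cells after 16 h compound exposure in complete medium. Activity scaled between DMSO basal and 10 uM staurosporine as 100%; concentration-response fitted to Hill equation for AC50.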
Assay [2] in a line: Cellular Toxicity (caspase-3) BJ (AID 658).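 Note: 0% = DMSO basal and 100% = 10 µM staurosporine.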 The settings on record: Potency: caspase-3 activation. In a few lines:
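BJ human foreskin fibroblasts, 1000 cells/well, treated 16 hours at 37 °C in complete medium; caspase 3/7 activity by Caspase-Glo luminescence after 1 hr at room temperature. Normalized to DMSO and 10 uM staurosporine; AC50 from Hill fits.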

Assay [3] is described as follows: Cellular Toxicity (caspase-3) MRC-5 (AID 659).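 Note: 0% = DMSO basal and 100% = 10 µM staurosporine.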 The note with it: Potency: caspase-3 activation. The procedure, abridged:
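MRC-5 human normal lung fibroblasts, 1500 cells/well, treated 16 h at 37 °C in complete medium. Caspase 3/7 measured by Caspase-Glo luminescence after 1 h at room temperature. Normalized to DMSO and 10 uM staurosporine; AC50 from Hill fit.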

Assay [4] is described as follows: Cellular Toxicity (caspase-3) Mesangial (AID 660).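 Note: combined caspase 3 and 7 activity read by Caspase-Glo luminescence.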 The settings on record: Potency: caspase-3 activation. The procedure, abridged: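 Mesangial cells, 1000/well, 5 h settle at 37 °C; compound 16 h, 37 °C; Caspase-Glo 3/7 reagent 20 min RT; luminescence. Norm.: DMSO = 0%, tamoxifen 100 uM = 100%. AC50, Hill fit.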
Assay [5] is described as follows: Cellular Toxicity (caspase-3) SK-N-SH (AID 661).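 Note: 0% = DMSO basal and 100% = 10 µM staurosporine.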 The procedure, abridged: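 Human neuroblastoma SK-N-SH, 1500 cells/well, 5 hr pre-incubation, then compound 16 hr, 37 °C. Caspase-Glo 3/7 reagent, 1 hr RT, luminescence. Norm. to DMSO/10 uM staurosporine; Hill-fit AC50.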
The nature of assay [6]: Cellular Toxicity (caspase-3) H-4-II-E (AID 663).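 Note: cells exposed to compound for 16 hr before readout.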 The note with it: H-4-II-E rat hepatoma, scaled: DMSO 0%, 100 µM tamoxifen 100%; at 92.2 µM (top of the series). In a few lines: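 Rat hepatoma H-4-II-E cells (1500/well) plated 5 hr, then exposed to compound titrations for 16 hr at 37 °C. Caspase-Glo 3/7 luminescence read after 20 min at RT; data normalized to DMSO and 100 uM tamoxifen, AC50 from Hill fits.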

The nature of assay [7]: Cellular Toxicity (caspase-3) N2a (AID 665).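 Note: compound exposure lasted 16 h at 37 °C before readout.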 In a few lines:
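N2a cells, 1500/well, 5 h settle at 37 °C; cpd 16 h, 37 °C; Caspase-Glo 3/7, 1 h RT; luminescence. Norm: DMSO = 0, 10 uM staurosporine = 100%. AC50, Hill fit.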

Assay [8] can be described thus: Cellular Toxicity (caspase-3) NIH 3T3 (AID 666).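 Note: caspase signal read after 16 h compound exposure; 0% = DMSO basal and 100% = 100 µM tamoxifen stimulation.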 The procedure, abridged: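 Luminescence from aminoluciferin released by caspase-3/7 cleavage of a peptide substrate served as read-out. Mouse fibroblast NIH 3T3 cells were exposed to compounds over a concentration range for 16 hours, and AC50 values came from standard Hill modelling.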
Assay [9] concerns the target Cytochrome P450 3A4 (Homo sapiens) (UniProt P08684). Put plainly: qHTS Assay for Activators of Cytochrome P450 3A4 (AID 885). Note: nearly all actives have a fitted effect of over 65% in size. The procedure, abridged:
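Quantitative HTS format: compounds preincubated with 20nM human CYP3A4 and Luciferin-PPXE substrate at KM, reaction started by NADPH regeneration, stopped after 60 min, luciferase luminescence read 20 min later.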

Assay [10] is described as follows: Confirmation and Secondary Assay for Modulators of Hemoglobin Beta Chain Splicing at IVS2 654 locus (AID 910).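 Note: HeLa cells stably carrying EGFP split by mutant beta-globin IVS2-654 intron.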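 Note: potency is the fitted concentration of half-maximal effect; potency of activators that raise GFP signal by restoring correct splicing.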 The procedure, abridged: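 HeLa cells stably expressing EGFP interrupted by β-globin IVS2-654 intron, seeded overnight in Opti-MEM/2% FCS, then treated 2 days at 37 °C. Restored splicing read as total peak GFP intensity per well by laser scanning cytometry (488 nm excitation, 500–520 nm emission); 500 nM antisense PNA as control.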

Assay [11] is described as follows: Cell Viability - LYMP2-001 (AID 921).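 Note: cells exposed to compound for 24 h at 37 °C; 0% = DMSO only and full inhibition = tetraoctylammonium bromide control wells; nearly all actives have a fitted effect of over 70% in size.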 The procedure, abridged: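 CellTiter-Glo luminescence (intracellular ATP) after 24 hr compound exposure at 37 C, 2500 lymphoblastoid cells/well in complete medium. AC50 fitted with standard Hill equation; tetraoctylammonium bromide positive control.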
Assay [12] can be described thus: Confirmation and Secondary Assay for Modulators of Hemoglobin Beta Chain Splicing at IVS2 705 locus (AID 930).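 For activation: HeLa cells stably expressing the EGFP-705 splicing reporter; % of control where 0% means no effect.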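 Note: GFP fluorescence per well restored by corrected splicing of the IVS2-705 intron in EGFP.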 Note: potency is the fitted concentration of half-maximal effect. In a few lines:
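HeLa IVS2-705 EGFP reporter cells, 500/well, compound 2 d at 37C; correct splicing yields fluorescent EGFP. Control: 500 nM antisense PNA. Read-out: total peak GFP intensity.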

Assay [13] has as its target Guanine nucleotide-binding protein G(i) subunit alpha-1 (Homo sapiens) (UniProt P63096). Put plainly: qHTS Assay for Inhibitors of RGS12 GoLoco Motif Activity (Green Fluorophore) (AID 879).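 Note: 0% = labeled peptide with Gαi1 and full inhibition = labeled peptide alone without protein; negative values mean loss of peptide binding seen as reduced polarization.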 The procedure, abridged: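 Fluorescence polarization assay: 50 nM Gαi1 with 10 nM FITC-labeled RGS12 GoLoco peptide in 10 mM Tris pH 7.5, 150 mM NaCl, 0.1 mM GDP, 0.05% NP40, 10 min at room temperature with compound.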
A general note: In qHTS, concentration-response curves come from the screen itself.

Assay [14] in a line: qHTS Assay for Identification of Small Molecule Antagonists for NFkB Signaling Pathway (AID 895; active = well fitted inhibition curve with a large enough effect in the signal ratio, with a control signal flat, not every such curve was filed as active; the % refers to the signal ratio; note: potency is the fitted concentration of half-maximal effect). The procedure, abridged: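 ME-180 NFkB-bla cells (beta-lactamase under NFkB response element), plated overnight, treated with compound then 10 pM TNF alpha (about EC50) for 5 hrs at 37 C. LiveBLAzer FRET read at 460/530 nm emission, 405 nm excitation.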
A short description of assay [15]: qHTS Assay for Identification of Small Molecule Agonists for Thrombopoietin (TPO) Signaling Pathway (AID 917). Note: % is set by controls: 0 for no effect and ±100 for the full control effect. The procedure, abridged: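 Activators of TPO signaling were sought in murine Ba/F3 cells transfected with the human receptor, using a luciferase gene driven by the Glycoprotein IIb promoter; 24-hr compound exposure at 37 C alongside 26 pM TPO, in IL-3-free medium.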

Assay [16] addresses Cytochrome P450 3A4 (Homo sapiens) (UniProt P08684). Put plainly: qHTS Assay for Inhibitors and Substrates of Cytochrome P450 3A4 (AID 884). Note: % is set by controls: 0 for no effect and ±100 for the full control effect; nearly all actives have a fitted effect of over 50% in size. The procedure, abridged:
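20 nM human CYP3A4 with 25 uM Luciferin-PPXE (at KM) in 200 mM KPO4, preincubated 10 min with compound; NADPH regeneration started a 60 min RT reaction. Luciferin detected by luminescence, normalized to 57 uM ketoconazole as full inhibition.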

In assay [17] the target is Cytochrome P450 2C9 (Homo sapiens) (UniProt P11712). Put plainly: qHTS Assay for Inhibitors and Substrates of Cytochrome P450 2C9 (AID 883). Note: % is set by controls: 0 for no effect and ±100 for the full control effect; nearly all actives have a fitted effect of over 60% in size. The procedure, abridged:
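10nM CYP2C9 + 100uM Luciferin-H (=KM), 25mM KPO4; cpd 10 min 37C; NADPH regen, 60 min 37C; stop/detect with P450 Glo-Buffer 20 min; luminescence. Norm. to 57uM sulphaphenazole as full inhibition.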

The target of assay [18] is Cytochrome P450 2D6 (Homo sapiens) (UniProt P10635). Put plainly: qHTS Assay for Inhibitors and Substrates of Cytochrome P450 2D6 (AID 891).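 Note: luciferin methyl ether substrate demethylated by CYP2D6 with NADPH regeneration; % is set by controls: 0 for no effect and ±100 for the full control effect; nearly all actives have a fitted effect of over 60% in size.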 The procedure, abridged:
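Human CYP2D6 (5 nM) with 30 uM Luciferin-ME EGE (at Km) in 100 mM KPO4, compound preincubated 10 min, then NADPH regeneration system for 60 min at room temperature. Luciferin read by luminescence; normalized to 1.43 uM quinidine.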

Assay [19] concerns the target Cytochrome P450 2C19 (Homo sapiens) (UniProt P33261). Put plainly: qHTS Assay for Inhibitors and Substrates of Cytochrome P450 2C19 (AID 899). Note: % is set by controls: 0 for no effect and ±100 for the full control effect; nearly all actives have a fitted effect of over 60% in size. The procedure, abridged:
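Luminescent read-out of luciferin formed from Luciferin-H EGE (10uM, equal to KM). Enzyme 5nM in 50mM KPO4; compound added, 10 min at 37C, then NADPH regenerating system for 60 min at 37C. Full inhibition defined by 57uM ketoconazole.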

Chain of Cytochrome P450 3A4 (Homo sapiens) (P08684 whole entry, looked up): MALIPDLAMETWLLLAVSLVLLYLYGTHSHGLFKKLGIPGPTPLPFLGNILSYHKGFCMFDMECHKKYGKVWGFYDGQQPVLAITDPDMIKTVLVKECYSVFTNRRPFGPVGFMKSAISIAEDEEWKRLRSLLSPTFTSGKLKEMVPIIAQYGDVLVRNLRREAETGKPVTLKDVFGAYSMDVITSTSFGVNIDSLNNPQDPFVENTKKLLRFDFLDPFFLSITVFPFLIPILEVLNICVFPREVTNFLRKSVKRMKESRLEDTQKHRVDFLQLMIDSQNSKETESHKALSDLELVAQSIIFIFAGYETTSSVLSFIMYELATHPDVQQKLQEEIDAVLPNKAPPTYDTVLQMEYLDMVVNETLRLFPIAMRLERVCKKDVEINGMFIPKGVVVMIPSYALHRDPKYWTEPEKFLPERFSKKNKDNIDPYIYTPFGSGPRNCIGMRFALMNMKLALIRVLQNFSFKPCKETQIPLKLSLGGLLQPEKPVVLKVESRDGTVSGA
Chain of Guanine nucleotide-binding protein G(i) subunit alpha-1 (Homo sapiens) (P63096 whole entry, looked up): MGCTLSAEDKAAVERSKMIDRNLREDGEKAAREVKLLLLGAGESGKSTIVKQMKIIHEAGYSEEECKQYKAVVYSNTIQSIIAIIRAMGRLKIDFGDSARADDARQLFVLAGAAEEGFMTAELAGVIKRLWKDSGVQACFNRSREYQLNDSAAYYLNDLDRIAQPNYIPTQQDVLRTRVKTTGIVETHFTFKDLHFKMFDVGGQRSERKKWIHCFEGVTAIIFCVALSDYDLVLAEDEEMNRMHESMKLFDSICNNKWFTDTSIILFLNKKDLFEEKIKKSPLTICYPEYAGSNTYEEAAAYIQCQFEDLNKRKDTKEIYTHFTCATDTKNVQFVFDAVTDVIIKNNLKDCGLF
Chain of Cytochrome P450 2C19 (Homo sapiens) (P33261 whole entry, looked up): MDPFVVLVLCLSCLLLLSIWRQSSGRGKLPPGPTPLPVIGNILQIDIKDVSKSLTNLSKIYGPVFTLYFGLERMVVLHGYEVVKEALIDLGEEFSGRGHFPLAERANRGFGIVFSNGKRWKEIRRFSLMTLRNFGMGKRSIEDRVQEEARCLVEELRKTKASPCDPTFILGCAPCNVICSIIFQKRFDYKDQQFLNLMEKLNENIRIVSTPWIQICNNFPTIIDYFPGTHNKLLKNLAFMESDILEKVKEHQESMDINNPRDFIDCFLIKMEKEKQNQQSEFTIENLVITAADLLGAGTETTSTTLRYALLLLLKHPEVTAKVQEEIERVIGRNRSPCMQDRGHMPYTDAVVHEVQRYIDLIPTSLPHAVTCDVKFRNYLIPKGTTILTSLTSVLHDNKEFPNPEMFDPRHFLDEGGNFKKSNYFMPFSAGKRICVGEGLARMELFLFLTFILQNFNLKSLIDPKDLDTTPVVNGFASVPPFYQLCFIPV
Chain of Cytochrome P450 2D6 (Homo sapiens) (P10635 whole entry, looked up): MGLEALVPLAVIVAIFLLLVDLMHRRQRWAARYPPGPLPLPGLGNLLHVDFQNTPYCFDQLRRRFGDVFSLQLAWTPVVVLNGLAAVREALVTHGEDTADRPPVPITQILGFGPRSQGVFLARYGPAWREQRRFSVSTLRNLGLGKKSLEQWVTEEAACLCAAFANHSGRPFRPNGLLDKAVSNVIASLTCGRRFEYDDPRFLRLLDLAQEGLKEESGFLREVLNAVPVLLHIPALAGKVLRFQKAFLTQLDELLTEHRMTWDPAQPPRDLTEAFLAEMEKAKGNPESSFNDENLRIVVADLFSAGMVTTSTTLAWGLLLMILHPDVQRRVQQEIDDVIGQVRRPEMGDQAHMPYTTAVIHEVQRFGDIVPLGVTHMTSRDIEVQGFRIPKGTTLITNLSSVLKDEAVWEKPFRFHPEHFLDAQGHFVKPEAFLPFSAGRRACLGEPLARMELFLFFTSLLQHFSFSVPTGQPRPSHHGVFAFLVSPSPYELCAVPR
Chain of Cytochrome P450 2C9 (Homo sapiens) (P11712 whole entry, looked up): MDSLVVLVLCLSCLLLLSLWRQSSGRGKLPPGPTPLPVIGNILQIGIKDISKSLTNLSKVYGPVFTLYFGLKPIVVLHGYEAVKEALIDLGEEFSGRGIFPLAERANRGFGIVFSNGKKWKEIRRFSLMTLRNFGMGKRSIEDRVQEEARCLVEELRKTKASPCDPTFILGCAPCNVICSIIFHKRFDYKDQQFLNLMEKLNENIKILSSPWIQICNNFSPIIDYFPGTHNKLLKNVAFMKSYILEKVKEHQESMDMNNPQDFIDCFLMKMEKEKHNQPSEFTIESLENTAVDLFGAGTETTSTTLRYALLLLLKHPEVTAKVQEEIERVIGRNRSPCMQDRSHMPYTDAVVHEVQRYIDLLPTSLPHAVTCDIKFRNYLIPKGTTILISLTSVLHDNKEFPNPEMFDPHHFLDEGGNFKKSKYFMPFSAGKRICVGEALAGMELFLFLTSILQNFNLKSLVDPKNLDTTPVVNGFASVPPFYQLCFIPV

Regarding `NNC(=O)c1ccncc1`, the Potency entry in assay [1], in assay [2], in [3], in assay [4], in [5] and in assay [8] was “inactive” in each case. Further, the Potency entry in assay [10], in assay [11] and in assay [12] was “inactive” each time. In assay [6], the caspase-3 activation was 0.877%. The result in [7] and in assay [9] was inactive.
Take `C[C@]12C=CC(=O)C=C1CC[C@@H]1[C@@H]2C(=O)C[C@@]2(C)[C@H]1CC[C@]2(O)C(=O)CO`: the Potency result in assay [1], in [2], in [3], in assay [4], in [5] and in assay [8] was “inactive” in each case. Also, the Potency result in [11] is “inactive”. The caspase-3 activation in [6] is 0.264%. Besides, the compound was classed as inactive in assay [7].
In the case of `COc1cc2ncnc(Nc3cccc(Cl)c3)c2cc1OC`, the compound was classed as inactive in [13] and in assay [15]. In addition, the Potency in [14] is 15.8 µM (active).
With `Cc1nnc(NS(=O)(=O)c2ccc(N)cc2)s1`, the Potency result in [1], in assay [2], in assay [3], in assay [4], in assay [5] and in assay [8] was “inactive” throughout. Besides, the Potency entry in [10], in [11] and in assay [12] was “inactive” each time. Moreover, the caspase-3 activation in assay [6] is -0.129%. Also, the call in assay [7] and in assay [16] was inactive.
Regarding `NC(=O)c1cccc(N)c1`, the compound was classed as inactive in assay [13], in assay [17] and in [15]. Moreover, the Potency entry in [18], in [14] and in [19] was “inactive” each time.
For `CC1=NN(c2ccccc2)C(=O)C1`, the Potency result in [1], in assay [2], in assay [3], in [4], in assay [5] and in [8] was “inactive” throughout. The Potency entry in [10], in [11] and in assay [12] was “inactive” in each case. For the same compound, the caspase-3 activation in assay [6] was -1.22%. The result in assay [7] and in assay [9] was inactive.
Regarding `CCCCCCNC(=O)n1cc(F)c(=O)[nH]c1=O`, the Potency entry in assay [10] and in [12] was “inactive” each time.
As for `Nc1nc(=S)c2[nH]cnc2[nH]1`, in assay [16], the result was inactive. For the same compound, the figures for the Potency in assay [10] and in assay [12] were 31.6 µM (active) and 5.01 µM (active), respectively.
`CN(CCOc1ccc(CC2SC(=O)NC2=O)cc1)c1ccccn1` (stereo not drawn): the Potency result in assay [10] and in [12] was “inactive” each time.
Take `COc1ccc2c(c1)c(CC(=O)OCC(=O)O)c(C)n2C(=O)c1ccc(Cl)cc1`: the compound was classed as inactive in assay [16]. For the same compound, the Potency result in assay [10] and in assay [12] was “inactive” throughout.
As to `CCCCOc1ccc(CC(=O)NO)cc1`, the compound was called inactive in assay [16]. In addition, the Potency entry in [10] and in [12] was “inactive” in each case.
Consider `COc1cc([C@@H]2c3cc4c(cc3[C@H](O)[C@H]3COC(=O)[C@H]23)OCO4)cc(OC)c1OC`, for which, in [9], the compound was called inactive.
